Screening data from PubChem.
ST2 IL33 inh = inhibitors of human ST2 (IL1RL1) binding to IL-33, primary screen, biochemical, AlphaLISA; Interleukin-1 receptor-like 1 (Homo sapiens), Q01638; AlphaLISA ST2-Fc/biotin-IL-33 interaction, 1 h; inhibition, % for hits at 17 µM; actives 2.3% (n = 78,000); AID 1259354, 2018; in the data active = inhibition above about 30%
Target sequence (Q01638 whole entry, looked up): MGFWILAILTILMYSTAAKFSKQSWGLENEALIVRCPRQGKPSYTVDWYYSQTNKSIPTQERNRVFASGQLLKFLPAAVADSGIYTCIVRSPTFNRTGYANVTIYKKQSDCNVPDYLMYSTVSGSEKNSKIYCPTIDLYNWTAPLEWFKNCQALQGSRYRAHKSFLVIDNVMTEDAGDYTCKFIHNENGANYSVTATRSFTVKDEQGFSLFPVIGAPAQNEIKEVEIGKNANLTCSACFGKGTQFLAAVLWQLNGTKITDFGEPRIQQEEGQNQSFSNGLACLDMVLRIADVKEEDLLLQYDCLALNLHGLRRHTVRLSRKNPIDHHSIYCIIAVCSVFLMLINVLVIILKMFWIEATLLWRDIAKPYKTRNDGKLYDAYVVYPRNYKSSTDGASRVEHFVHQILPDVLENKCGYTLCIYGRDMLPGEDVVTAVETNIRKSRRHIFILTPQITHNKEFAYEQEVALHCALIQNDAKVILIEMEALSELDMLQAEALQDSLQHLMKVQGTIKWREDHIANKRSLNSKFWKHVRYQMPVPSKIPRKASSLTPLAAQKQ
Numbers without * were called inactive. The full list was thinned out, with hits kept by preference.

`Cc1cc2ccccc2c(=O)n1CC(=O)NCC(=O)Nc1cccc(C(F)(F)F)c1` gave ST2 IL33 inh inactive.
`Cn1c(=O)c2c(SCc3ccc(F)cc3)nc(-c3cccs3)nc2n(C)c1=O` gave ST2 IL33 inh inactive.
O=C1Nc2ccc(Br)cc2C(=O)N2CCN(C(=O)c3cccc(F)c3)C[C@H]12 was read as ST2 IL33 inh 37%*.
`O=C(Nc1ccc(Nc2ccccc2)cc1)C1CC1c1ccccc1` (stereo not drawn) gave ST2 IL33 inh 30%*.
Screening CCN(CC)c1ccc(C=C2C(=O)OC(C)(C(C)(C)C)OC2=O)cc1 (stereo not drawn) returned ST2 IL33 inh 43%*.
Screening CC1CCCN(C(=O)c2cc(-c3ccccc3)nc3ccccc23)C1 (stereo not drawn) returned ST2 IL33 inh inactive.
COc1cccc2cc(C(=O)NC(C)=O)c(=Nc3ccc(C(F)(F)F)cc3)oc12 was read as ST2 IL33 inh inactive.
Screening CC(=O)Nc1ccc(S(N)(=O)=O)cc1 returned ST2 IL33 inh inactive.
`CC1CC(C)CN(S(=O)(=O)c2ccc(C(=O)Nc3nnc(-c4ccc(F)cc4)o3)cc2)C1` (stereo not drawn) gave ST2 IL33 inh inactive.
`COc1ccc(-c2nc(-c3cccc([N+](=O)[O-])c3)no2)cc1OC` gave ST2 IL33 inh inactive.
Cc1cc(C)cc(N(C(=O)c2c(F)cccc2Cl)C2C=CS(=O)(=O)C2)c1 (stereo not drawn) was read as ST2 IL33 inh inactive.
Screening CCC(C)NC(=O)CCC(=O)Nc1ccc2nc(N3CCCCC3)cc(C)c2c1 (stereo not drawn) returned ST2 IL33 inh inactive.
`COc1ccc(-c2nnc(-c3ccc(OC)cc3)o2)cc1` gave ST2 IL33 inh inactive.
O=C(COc1ccc(Cl)cc1Cl)NCCc1ccccc1 was read as ST2 IL33 inh inactive.
For CC(C)C(C(=O)Nc1ccccc1Br)N1C(=O)c2ccccc2C1=O (stereo not drawn) the results were ST2 IL33 inh inactive.
Screening COc1ccc(CCNC(=O)c2sc3nc(-c4ccc(OC)cc4)ccc3c2N)cc1 returned ST2 IL33 inh inactive.
CCCc1ccc(S(=O)(=O)N2CCN(c3cc(-c4ccccc4C)ncn3)CC2)cc1 was read as ST2 IL33 inh inactive.
CN(CCNc1ncc(F)c(N2CCOCC2)n1)S(C)(=O)=O was read as ST2 IL33 inh inactive.
`Cc1cc(C(F)(F)F)c(C#N)c(SCC(N)=O)n1` gave ST2 IL33 inh inactive.
O=C(Nc1ccc(Oc2ccccc2)cc1)O[C@@H]1CO[C@H]2[C@@H]1OC[C@@H]2Nc1nccc(-c2cccs2)n1 was read as ST2 IL33 inh 34%*.
For N#C/C(=C\c1ccc(-c2ccc3c(c2)C(=O)NC3=O)o1)c1nc2ncc(Br)cc2[nH]1 the results were ST2 IL33 inh 33%*.
`O=C1OC(c2cccc([N+](=O)[O-])c2)=N/C1=C\c1ccc(Cl)cc1Cl` gave ST2 IL33 inh inactive.
`COc1ccc(NC(=O)c2noc3c2CCCCC3)cc1` gave ST2 IL33 inh inactive.
O=C(CSc1nc2c(c(=O)n1-c1ccccc1)SCC2)OCc1ccccc1 was read as ST2 IL33 inh inactive.
`CN(Cc1ccccc1)c1ncccc1CNC(=O)C1(C)CCCO1` (stereo not drawn) gave ST2 IL33 inh 35%*.
O=C1NCCc2c1[nH]c1ccc([N+](=O)[O-])cc21 was read as ST2 IL33 inh 30%*.
`CCN1CCN(c2c([N+](=O)[O-])nn(-c3ccccc3)[n+]2[O-])CC1` gave ST2 IL33 inh inactive.
Screening CC(=O)Nc1ccccc1-c1ccc(C)o1 returned ST2 IL33 inh inactive.
For Cc1cc(-c2cccs2)n[nH]1 the results were ST2 IL33 inh inactive.
For CCC1CCCCN1S(=O)(=O)c1ccc2c(c1)CCC(=O)N2 (stereo not drawn) the results were ST2 IL33 inh inactive.
For COCC(=O)Nc1cccc(-n2ccc(-c3cccnc3)n2)c1 the results were ST2 IL33 inh inactive.
`Cc1ccc(/C=C/NC(=O)c2ccco2)cc1C` gave ST2 IL33 inh 31%*.
`COc1ccc(S(=O)(=O)N=C2C=CC(=O)c3ccccc32)cc1` gave ST2 IL33 inh 39%*.
`CCCOC(=O)c1ccc(N2C(=O)C3CC=CCC3C2=O)cc1` (stereo not drawn) gave ST2 IL33 inh inactive.
For Cc1cc(C)n(-c2ccc(C(=O)NC(Cn3ccnc3)C(C)C)cc2)n1 (stereo not drawn) the results were ST2 IL33 inh inactive.
For COc1ccc(C(=O)Oc2cccc3cccnc23)cc1Br the results were ST2 IL33 inh inactive.
CC1=C(C(=O)Nc2ccc(C)cn2)C(c2ccccc2Cl)C2=C(CC(C)(C)CC2=O)N1 (stereo not drawn) was read as ST2 IL33 inh inactive.
COc1ccc(S(=O)(=O)Nc2ccccc2Br)cc1OC was read as ST2 IL33 inh inactive.
Cc1ccc(-c2csc(/C(C#N)=C\c3ccc(C)o3)n2)cc1 was read as ST2 IL33 inh 51%*.
Screening FC(F)(F)c1ccc(N2CCN(c3ccccc3)CC2)nc1 returned ST2 IL33 inh inactive.
For COc1ccc(OCC(=O)Nc2ccc(OC)cc2[N+](=O)[O-])cc1 the results were ST2 IL33 inh inactive.
Cc1ccc(-c2onc3ccc(Cl)cc23)cc1 was read as ST2 IL33 inh 45%*.
COc1cc([N+](=O)[O-])ccc1NC(=O)c1cc(Br)ccc1Cl was read as ST2 IL33 inh inactive.
`Cn1c(=O)c2c(nc(NCCO)n2Cc2ccccc2F)n(C)c1=O` gave ST2 IL33 inh inactive.
`Cc1cc(N2C(=O)c3ccc([N+](=O)[O-])cc3C2=O)no1` gave ST2 IL33 inh inactive.
For COCc1nc(NCc2scnc2-c2ccccc2)c2cnn(C)c2n1 the results were ST2 IL33 inh inactive.
`Brc1ccc(-c2ncnn2-c2ccc(Br)nc2)cc1` gave ST2 IL33 inh inactive.
For O=C(O)c1ccc(O)c(C=Nc2cccc(-c3nc4ccccc4o3)c2)c1 the results were ST2 IL33 inh inactive.
For Cc1ccc(S(=O)(=O)N2CCSC2c2ccc(Br)cc2)cc1 (stereo not drawn) the results were ST2 IL33 inh 70%*.
`COc1ccc(/C=C2\N=C(c3cccc(I)c3)OC2=O)cc1[N+](=O)[O-]` gave ST2 IL33 inh inactive.
Cc1cc(C)cc(N(C(=O)c2ccc(OC(C)C)cc2)C2C=CS(=O)(=O)C2)c1 (stereo not drawn) was read as ST2 IL33 inh inactive.
`Cc1ccc(OC2CCN(Cc3ccncc3)CC2)c(C(=O)NC2CCOC2)c1` (stereo not drawn) gave ST2 IL33 inh inactive.
Nc1nc(-c2ccc(-c3ccccc3)cc2)cs1 was read as ST2 IL33 inh inactive.
`COc1ccc(C=Nc2cc(Cl)c(N)c(Cl)c2)cc1` gave ST2 IL33 inh 85%*.
`O=C(Nc1nnc(-c2ccc(Cl)s2)o1)c1ccc(S(=O)(=O)N2CCOCC2)cc1` gave ST2 IL33 inh inactive.
For N#Cc1nc(COc2ccccc2)oc1NCc1ccc(F)cc1 the results were ST2 IL33 inh 34%*.
Screening CC(=O)Nc1ccc(NC(=O)CC(c2ccccc2)c2ccccc2)cc1 returned ST2 IL33 inh inactive.
COc1ccc(-c2cc(N3CCN(S(=O)(=O)c4ccc(OC)c(Cl)c4)CC3)ncn2)cc1 was read as ST2 IL33 inh inactive.
`CC1(O)c2ccccc2C(=O)N1Cc1ccccc1` (stereo not drawn) gave ST2 IL33 inh inactive.
`O=C(O)c1ccc2c(c1)C1C=CCC1C(C(=O)O)N2` (stereo not drawn) gave ST2 IL33 inh 82%*.
Screening O=C(CCC1CCCC1)NCC1CCCO1 (stereo not drawn) returned ST2 IL33 inh inactive.
O=[N+]([O-])c1ccccc1S(=O)(=O)Nc1cccc(C(F)(F)F)c1 was read as ST2 IL33 inh inactive.
